The full data set covers some 6,500 targets. This sample favours those with a hit. About 2% of all pairs of compound and target were hits.
compound: COC(=O)C#Cc1ccccc1 [methyl 3-phenylpropiolate]; assay: log2 ratio of iodoacetamide-alkyne labeling of the cysteine site, DMSO over compound (competition); higher = stronger covalent engagement of the cysteine by the compound, active = 1 or more; details: 500 µM; treatment time 1 h; system: HEK293T cell lysate
Procedure, shortened: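 Reporter intensities give each cysteine's log2 competition ratio as the mean of control channels over the mean of compound channels. The samples were HEK293T lysate (2 mg/mL) given vehicle or electrophile (500 µM, 1 h, ambient temperature), then iodoacetamide alkyne (1 h), followed by click coupling to sCIP-TMT reagents, pooling, trypsin digestion overnight at 37 °C, streptavidin enrichment, acid elution, Orbitrap Eclipse LC-MS/MS with FAIMS and FragPipe quantification. Duplicate channels and three replicates were run, and cysteines quantified in only one replicate were discarded.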

UniProt Q9Y315, sequence (Q9Y315 whole entry): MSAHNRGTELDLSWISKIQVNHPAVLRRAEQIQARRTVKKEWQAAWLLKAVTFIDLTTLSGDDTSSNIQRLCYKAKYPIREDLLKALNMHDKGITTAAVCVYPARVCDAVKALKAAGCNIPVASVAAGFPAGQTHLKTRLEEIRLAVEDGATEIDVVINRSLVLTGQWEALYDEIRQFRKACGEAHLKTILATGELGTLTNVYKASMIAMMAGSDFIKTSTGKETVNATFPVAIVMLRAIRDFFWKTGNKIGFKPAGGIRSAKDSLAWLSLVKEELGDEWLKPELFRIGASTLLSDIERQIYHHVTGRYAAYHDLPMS
UniProt Q9NYF8, sequence (Q9NYF8 whole entry, looked up): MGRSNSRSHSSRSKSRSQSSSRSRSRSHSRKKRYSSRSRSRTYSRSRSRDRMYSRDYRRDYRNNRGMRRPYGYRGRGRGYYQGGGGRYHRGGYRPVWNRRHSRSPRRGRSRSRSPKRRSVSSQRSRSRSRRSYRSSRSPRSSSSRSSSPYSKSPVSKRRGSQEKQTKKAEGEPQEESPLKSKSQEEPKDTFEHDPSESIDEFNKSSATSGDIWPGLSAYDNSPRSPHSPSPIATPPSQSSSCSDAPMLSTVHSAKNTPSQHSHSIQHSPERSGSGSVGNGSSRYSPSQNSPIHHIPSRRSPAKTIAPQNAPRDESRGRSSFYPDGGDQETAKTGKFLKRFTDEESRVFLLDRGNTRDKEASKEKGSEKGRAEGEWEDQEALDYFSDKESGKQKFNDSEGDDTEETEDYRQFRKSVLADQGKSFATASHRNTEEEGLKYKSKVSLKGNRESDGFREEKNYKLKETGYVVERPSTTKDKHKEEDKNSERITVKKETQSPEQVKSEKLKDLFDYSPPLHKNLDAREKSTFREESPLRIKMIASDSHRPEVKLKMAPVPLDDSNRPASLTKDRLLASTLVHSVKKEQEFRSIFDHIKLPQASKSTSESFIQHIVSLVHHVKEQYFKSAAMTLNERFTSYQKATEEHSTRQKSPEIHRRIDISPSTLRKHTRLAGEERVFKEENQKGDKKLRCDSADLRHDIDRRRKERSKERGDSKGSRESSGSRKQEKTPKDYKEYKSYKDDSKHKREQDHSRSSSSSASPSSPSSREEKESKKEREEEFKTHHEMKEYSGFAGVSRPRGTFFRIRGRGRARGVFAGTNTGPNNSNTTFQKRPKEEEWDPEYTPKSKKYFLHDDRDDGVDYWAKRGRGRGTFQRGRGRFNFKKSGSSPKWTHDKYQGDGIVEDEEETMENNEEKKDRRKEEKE
UniProt Q9BWU0, sequence (Q9BWU0 whole entry, looked up): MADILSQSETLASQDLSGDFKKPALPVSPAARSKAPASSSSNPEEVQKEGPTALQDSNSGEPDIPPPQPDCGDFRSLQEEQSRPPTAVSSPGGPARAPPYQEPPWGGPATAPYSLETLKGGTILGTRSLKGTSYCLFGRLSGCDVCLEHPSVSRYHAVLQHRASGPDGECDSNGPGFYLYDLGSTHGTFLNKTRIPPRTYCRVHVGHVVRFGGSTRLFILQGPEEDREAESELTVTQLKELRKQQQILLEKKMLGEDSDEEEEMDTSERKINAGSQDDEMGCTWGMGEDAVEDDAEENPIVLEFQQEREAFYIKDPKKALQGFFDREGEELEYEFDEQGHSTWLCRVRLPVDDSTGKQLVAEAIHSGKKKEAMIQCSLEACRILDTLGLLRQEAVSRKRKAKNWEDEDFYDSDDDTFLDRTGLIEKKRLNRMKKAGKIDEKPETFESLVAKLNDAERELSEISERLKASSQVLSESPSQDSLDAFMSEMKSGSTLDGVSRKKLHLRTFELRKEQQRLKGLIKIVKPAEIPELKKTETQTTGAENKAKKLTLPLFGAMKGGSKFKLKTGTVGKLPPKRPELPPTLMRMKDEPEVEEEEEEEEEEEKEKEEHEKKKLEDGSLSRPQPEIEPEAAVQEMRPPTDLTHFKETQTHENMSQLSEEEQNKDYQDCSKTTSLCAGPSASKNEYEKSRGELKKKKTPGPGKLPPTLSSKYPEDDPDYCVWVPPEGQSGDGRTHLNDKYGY
UniProt Q9UKV3, sequence (Q9UKV3 whole entry, looked up): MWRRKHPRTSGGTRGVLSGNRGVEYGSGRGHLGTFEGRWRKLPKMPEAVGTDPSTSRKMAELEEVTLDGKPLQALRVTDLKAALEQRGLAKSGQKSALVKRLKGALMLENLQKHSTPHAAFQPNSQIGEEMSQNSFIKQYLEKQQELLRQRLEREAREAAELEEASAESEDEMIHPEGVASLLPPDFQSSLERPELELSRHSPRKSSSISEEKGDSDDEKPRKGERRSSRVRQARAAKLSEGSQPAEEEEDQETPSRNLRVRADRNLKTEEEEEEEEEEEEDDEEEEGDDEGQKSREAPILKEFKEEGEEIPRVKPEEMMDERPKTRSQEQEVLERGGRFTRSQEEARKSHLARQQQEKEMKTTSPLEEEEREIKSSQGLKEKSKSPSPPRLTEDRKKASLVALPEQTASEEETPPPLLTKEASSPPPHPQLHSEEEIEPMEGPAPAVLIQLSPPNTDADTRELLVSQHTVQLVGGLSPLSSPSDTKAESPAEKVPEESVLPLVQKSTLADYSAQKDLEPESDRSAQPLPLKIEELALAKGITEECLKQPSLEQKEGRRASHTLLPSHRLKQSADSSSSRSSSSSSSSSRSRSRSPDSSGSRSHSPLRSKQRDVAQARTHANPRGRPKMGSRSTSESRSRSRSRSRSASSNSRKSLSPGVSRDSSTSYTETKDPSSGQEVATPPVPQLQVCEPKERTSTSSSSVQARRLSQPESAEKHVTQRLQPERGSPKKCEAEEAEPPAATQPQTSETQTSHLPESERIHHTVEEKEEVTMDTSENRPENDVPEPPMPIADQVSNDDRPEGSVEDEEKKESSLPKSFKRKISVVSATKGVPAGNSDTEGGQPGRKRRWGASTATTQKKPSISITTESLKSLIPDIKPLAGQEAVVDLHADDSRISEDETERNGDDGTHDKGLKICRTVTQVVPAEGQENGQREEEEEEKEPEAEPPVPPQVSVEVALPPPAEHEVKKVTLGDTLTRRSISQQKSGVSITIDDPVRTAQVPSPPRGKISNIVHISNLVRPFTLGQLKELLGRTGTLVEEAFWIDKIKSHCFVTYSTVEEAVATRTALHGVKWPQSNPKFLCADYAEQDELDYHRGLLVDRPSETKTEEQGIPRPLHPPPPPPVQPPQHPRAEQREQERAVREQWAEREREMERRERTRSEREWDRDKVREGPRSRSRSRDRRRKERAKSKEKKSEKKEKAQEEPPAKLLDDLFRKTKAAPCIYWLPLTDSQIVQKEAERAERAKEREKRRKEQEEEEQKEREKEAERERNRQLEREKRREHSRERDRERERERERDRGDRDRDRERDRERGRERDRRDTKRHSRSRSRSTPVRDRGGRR
UniProt Q9NQG5, sequence (Q9NQG5 whole entry): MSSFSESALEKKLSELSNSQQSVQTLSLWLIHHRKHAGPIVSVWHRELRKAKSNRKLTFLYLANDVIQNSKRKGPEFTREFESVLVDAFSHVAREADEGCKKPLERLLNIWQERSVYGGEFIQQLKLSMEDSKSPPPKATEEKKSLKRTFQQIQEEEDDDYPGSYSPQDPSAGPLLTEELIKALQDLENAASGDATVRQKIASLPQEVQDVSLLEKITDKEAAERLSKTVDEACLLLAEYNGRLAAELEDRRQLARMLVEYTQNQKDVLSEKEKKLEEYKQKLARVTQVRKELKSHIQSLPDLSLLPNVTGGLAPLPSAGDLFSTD
UniProt Q9UMS4, sequence (Q9UMS4 whole entry, looked up): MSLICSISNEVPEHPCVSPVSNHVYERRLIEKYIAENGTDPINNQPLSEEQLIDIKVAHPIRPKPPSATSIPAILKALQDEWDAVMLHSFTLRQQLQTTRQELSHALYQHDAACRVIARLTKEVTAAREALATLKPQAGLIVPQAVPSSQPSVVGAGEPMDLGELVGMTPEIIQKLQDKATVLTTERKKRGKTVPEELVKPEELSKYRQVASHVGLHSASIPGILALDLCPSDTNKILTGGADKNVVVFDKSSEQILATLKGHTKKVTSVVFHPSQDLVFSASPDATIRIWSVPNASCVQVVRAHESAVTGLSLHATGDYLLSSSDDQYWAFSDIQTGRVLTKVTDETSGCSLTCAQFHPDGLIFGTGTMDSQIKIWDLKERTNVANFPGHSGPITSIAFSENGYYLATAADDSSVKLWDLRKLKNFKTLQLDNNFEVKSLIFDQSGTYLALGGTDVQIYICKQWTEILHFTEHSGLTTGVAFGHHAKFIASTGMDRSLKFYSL
UniProt Q9UHW5, sequence (Q9UHW5 whole entry, looked up): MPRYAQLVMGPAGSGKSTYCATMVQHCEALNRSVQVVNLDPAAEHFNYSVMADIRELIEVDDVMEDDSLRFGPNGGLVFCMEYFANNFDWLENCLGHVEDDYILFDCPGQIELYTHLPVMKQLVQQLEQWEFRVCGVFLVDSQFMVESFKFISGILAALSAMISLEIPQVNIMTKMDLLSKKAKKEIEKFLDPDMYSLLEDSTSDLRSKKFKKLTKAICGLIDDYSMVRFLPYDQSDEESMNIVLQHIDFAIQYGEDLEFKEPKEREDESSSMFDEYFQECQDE
UniProt Q9UNK0, sequence (Q9UNK0 whole entry): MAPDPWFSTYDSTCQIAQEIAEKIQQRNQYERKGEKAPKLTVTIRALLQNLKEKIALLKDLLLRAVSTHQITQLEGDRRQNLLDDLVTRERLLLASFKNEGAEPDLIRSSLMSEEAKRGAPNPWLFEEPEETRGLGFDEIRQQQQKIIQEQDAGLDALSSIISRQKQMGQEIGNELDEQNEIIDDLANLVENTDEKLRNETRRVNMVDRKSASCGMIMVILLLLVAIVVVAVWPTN
UniProt Q9NR33, sequence (Q9NR33 whole entry): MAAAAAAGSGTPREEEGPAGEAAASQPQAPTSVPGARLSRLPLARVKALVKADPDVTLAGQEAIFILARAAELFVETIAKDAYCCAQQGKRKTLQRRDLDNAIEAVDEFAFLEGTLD
UniProt Q9NRP0, sequence (Q9NRP0 whole entry): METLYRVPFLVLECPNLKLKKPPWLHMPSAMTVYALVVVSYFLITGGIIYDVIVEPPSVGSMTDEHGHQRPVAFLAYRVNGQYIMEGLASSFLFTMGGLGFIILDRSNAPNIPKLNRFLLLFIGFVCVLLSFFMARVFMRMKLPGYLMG

log2 ratio of iodoacetamide-alkyne labeling, active:
CPSF2 C765 (UniProt Q9P2I0) 1.01
FAM83D C15 (UniProt Q9H4H8) 1.11
KCTD3 C606 (UniProt Q9Y597) 1.08
UNC93B1 C583 (UniProt Q9H1C4) 2.06
SLC4A1AP C730 (UniProt Q9BWU0) 1.48
TNKS1BP1 C1337 (UniProt Q9C0C2) 1.01

log2 ratio of iodoacetamide-alkyne labeling, inactive:
RABGAP1 C1026 (UniProt Q9Y3P9) -0.252
GPN3 C219 (UniProt Q9UHW5) 0.0998
NOSIP C185 (UniProt Q9Y314) 0.25
POLE4 C84 (UniProt Q9NR33) -0.0179
UBE2O C400 (UniProt Q9C0C9) -0.416
TLN1 C2243 (UniProt Q9Y490) 0.0807
UPF2 C1107 (UniProt Q9HAU5) 0.18
UniProt Q9Y3D0_C93 0.0692
UniProt Q9BWW4_C80 0.318
TACC3 C206 (UniProt Q9Y6A5) -0.132
FAM169A C138 (UniProt Q9Y6X4) 0.201
BCLAF1 C688 (UniProt Q9NYF8) 0.524
LANCL2 C49 (UniProt Q9NS86) -0.064
DERA C118 (UniProt Q9Y315) 0.275
SEC63 C366 (UniProt Q9UGP8) -0.163
DDX19A C224 (UniProt Q9NUU7) 0.0835
FHOD1 C31 (UniProt Q9Y613) 0.248
TBCD C234 (UniProt Q9BTW9) 0.281
OSTC C14 (UniProt Q9NRP0) 0.193
ZDBF2 C628 (UniProt Q9HCK1) 0.47
ACIN1 C691 (UniProt Q9UKV3) 0.212
MRPL44 C53 (UniProt Q9H9J2) -0.0312
CACYBP C173 (UniProt Q9HB71) 0.182
GPATCH8 C569 (UniProt Q9UKJ3) 0.815
RPRD1B C234 (UniProt Q9NQG5) 0.513
PRPF19 C230 (UniProt Q9UMS4) 0.231
KBTBD4 C455 (UniProt Q9NVX7) 0.248
STUB1 C199 (UniProt Q9UNE7) 0.493
UTP6 C309 (UniProt Q9NYH9) 0.0486
TBCD C1175 (UniProt Q9BTW9) 0.204
STX8 C14 (UniProt Q9UNK0) -0.148
UniProt Q9Y520_C223 0.239
IARS2 C91 (UniProt Q9NSE4) 0.81
MBNL1 C27 (UniProt Q9NR56) 0.203

Reference: the supplement of paper PMC11006884
